PubChem BioAssay AID463173 (ICCB-Longwood Screening Facility, Harvard Medical School, 2010)
Screen size: about 52,000 compounds; about 4,300 (8.3%) were called active. The list comes from a sample in which actives are over-represented; it also holds similar structures and randomly drawn compounds. Unmarked numbers belong to inactive results. Cut-off read from the data, not from the text of the source: active = survival mostly below about 52% (no sharp cut-off); inactive = mostly above about 56%.

These compounds were tested on DeltatarO mutant (assay: S. aureus survival, RN4220 and DeltatarO strains – OD600, teichoic acid synthesis inhibitors, primary screen (AID 463173)). Settings: S. aureus RN4220 wild type/DeltatarO growth, OD600, 18 h, hits give low values, screened at 18.75 µg/mL (by protocol).
Work on `Cc1ccc(CCNC(=O)C2CCCN(c3nnc(C)c4c(C)n(-c5ccccc5)nc34)C2)cc1` (centres undefined) yielded a survival of 80%.
`Cc1nn(-c2ccccc2)c(-n2cccc2)c1C(=O)N1CCN(c2ccccc2)CC1` was tested, and the survival was 83%.
Compound `CNc1ccc(-c2nc(-c3ccncc3)no2)cc1[N+](=O)[O-]` has a survival of 108%.
For `COc1cccc(Oc2nc(C)nc3c2oc2ccccc23)c1`, the survival was 25% (active).
For `COc1cccc(NC(=O)Cn2cc(S(=O)(=O)Cc3ccccc3F)c3ccccc32)c1`, the survival was 78%.
Compound `Cc1cc(C)cc(NC(=O)Cn2nnc(C(=O)Nc3cc(C)cc(C)c3)c2N)c1` has a survival of 74%.
`CCOc1ccc(-n2c(-c3ccc(Br)cc3)cc3c2CC(C)(C)CC3=O)cc1` was tested, and the survival was 17% (active).
Compound `CSc1ncc(C(=O)N2CCN(c3cc(C)ccc3C)CC2)c(C)n1` has a survival of 72%.
For `CC1CCN(S(=O)(=O)c2cccc(C(=O)N(C)C3(C)CCS(=O)(=O)C3)c2)CC1` (centres undefined), the survival was 75%.
For `CCCOC(=O)C1=C(C)OC23OC(N)=C(C#N)C12C(=O)c1ccccc13` (centres undefined), the survival was 80%.
Compound `Cc1ccccc1Nc1nnc(-c2ccc(C)c(S(=O)(=O)N3CCOCC3)c2)c2ccccc12` has a survival of 85%.
`CC1CCN(S(=O)(=O)c2ccc3c(ccc(=O)n3CC(=O)Nc3ccc(C(C)C)cc3)c2)CC1` was tested, and the survival was 0% (active).
Compound `CCN(CC)S(=O)(=O)c1ccc2c(c1)N(CC(=O)N1CCN(c3ccc(F)cc3)CC1)C(=O)CO2` has a survival of 94%.
With `Cc1ccccc1-c1nc2scc(CCNC(=O)C(=O)Nc3ccc(F)cc3F)n2n1` the survival was -2% (active).
`Cc1ccccc1C(=O)Nc1ccc2nc(SCC(=O)N3CCc4ccccc43)sc2c1` showed a survival of 106%.
For `CCc1ccc(CN2C(=O)c3ccccc3C2C(=O)NC2CCCCCC2)cc1` (centres undefined), the survival was 75%.
`Cc1ccc(NCc2cccn2-c2nnc(N3CCC(C(=O)NCCc4ccccc4)CC3)s2)cc1` showed a survival of 68%.
`O=C(Nc1nnc(S(=O)(=O)N2CCOCC2)s1)c1cccc(Br)c1` was tested, and the survival was 42% (active).
For `Cc1cc(C)cc(Nc2cc(C(=O)NC3CCCCC3)c3ccccc3n2)c1`, the survival was 116%.
For `CC(=O)N1CCOc2cc(S(=O)(=O)NCc3ccccc3Cl)c(C)cc21`, the survival was 85%.
Work on `CCOc1ccc(NC(=O)CN(Cc2ccccc2)S(=O)(=O)c2ccc(Cl)cc2)cc1` yielded a survival of 78%.
In the case of `CCOc1ccc(OC(=O)c2c(-c3ccccc3Cl)noc2C)cc1`, the survival is reported as 72%.
Compound `CCc1ccccc1Nc1sc(C(=O)c2ccccc2)c(N)c1S(=O)(=O)c1ccccc1` has a survival of 119%.
`Oc1ccccc1-c1nc(-c2cccs2)c(-c2cccs2)[nH]1` was tested, and the survival was 0% (active).
`CC(C)c1ccccc1NC(=O)CSc1nnc(COc2ccccc2Cl)o1` showed a survival of 99%.
`Cc1ccc(-n2ncc(C(=O)NCc3ccco3)c2C2CCN(C(=O)OC(C)(C)C)CC2)c(C)c1` was tested, and the survival was 25% (active).
`Cc1cc(C)c(NC(=O)C(=O)NCCc2csc(-c3ccc(F)cc3)n2)c(C)c1` showed a survival of 67%.
`COc1ccccc1N1CCN(c2nc3c(S(=O)(=O)c4ccc(C)c(C)c4)nnn3c3ccc(Cl)cc23)CC1` gave a survival of 81%.
`O=C(NCc1ccco1)c1ccc2c(c1)N(Cc1ccc(F)cc1)C(=O)c1ccccc1S2=O` (centres undefined) was tested, and the survival was 76%.
For `CN(C)c1ccc(CNS(=O)(=O)c2ccc3[nH]c4c(c3c2)CCCCC4)cc1`, the survival was 84%.
With `CCC(=O)Nc1ccccc1-c1nc2ccccc2n(C(CC)C(=O)Nc2cccc(C(C)=O)c2)c1=O` (centres undefined) the survival was 91%.
`O=C(NCCc1ccccc1)c1cc(Sc2cccc(Cl)c2)nc2ccccc12` gave a survival of 88%.
Compound `CCOc1ccc(-n2cc(-c3ccccc3)c3c(NCc4ccc(F)cc4)ncnc32)cc1` has a survival of 95%.
In the case of `COC(=O)c1c(C)sc(-c2c(-c3cccc(Cl)c3)[nH]c3c2c(=O)[nH]c(=O)n3C)c1O`, the survival is reported as 113%.
With `Cc1ccc(S(=O)(=O)CC(=O)N2CCN(c3nc4c(F)cccc4s3)CC2)cc1` the survival was -5% (active).
In the case of `COc1ccc(-n2nc(C(=O)Nc3ccc(C(C)=O)cc3)nc2-c2ccccc2)cc1`, the survival is reported as 49% (active).
Work on `CCCN(CCC)C(=O)CSc1nc2sc3c(c2c(=O)n1-c1ccccc1)CCN(C(C)=O)C3` yielded a survival of 178%.
`O=C(O)CC1c2ccccc2CCN1C(=O)Nc1cc(Cl)ccc1Cl` (centres undefined) gave a survival of 94%.
With `COc1cc(C(=O)Nc2ccc(NC(=O)c3ccc(C(C)(C)C)cc3)cc2)cc(OC)c1OC` the survival was 132%.
In the case of `CCC12CN3CC(C)(CN(C1)C3c1ccccc1C)C2=O` (centres undefined), the survival is reported as 76%.
`Cc1oc2ccc(O)c(CN(C)Cc3ccccc3)c2c1C(=O)Nc1ccccc1` was tested, and the survival was 92%.
Work on `CCc1ccc2oc(-c3cccc(NC(=O)c4ccc(-c5cccc([N+](=O)[O-])c5)o4)c3)nc2c1` yielded a survival of 58%.
`CC(C)Oc1ccc(C(=O)Nc2nonc2-c2ccc(OC(C)C)cc2)cc1` gave a survival of 75%.
In the case of `C=CCN1C(=O)C2(C(C#N)=C(N)Oc3n[nH]c(COC)c32)c2ccccc21` (centres undefined), the survival is reported as 109%.
For `CCc1ccc(NC(=O)C2CCC(CNS(=O)(=O)c3cccs3)CC2)cc1` (centres undefined), the survival was 94%.
Work on `O=C(Nc1ccc(Cl)cc1)N1CCN(c2ccc3nnc(-c4ccccc4)n3n2)CC1` yielded a survival of 72%.
Work on `Cc1ccc(C(=O)NCC(=O)OCc2cc(=O)n3ccsc3n2)cc1` yielded a survival of 74%.
In the case of `COc1ccc(Nc2ncc(C(=O)Nc3cccc(OC)c3)c3ccccc23)cc1`, the survival is reported as 106%.
`CCn1c(=O)cc(OCC(=O)NCc2ccccc2Cl)c2ccccc21` was tested, and the survival was 40% (active).
